The source of these data is PubChem BioAssay (Tox21).

Assay [1] can be described thus: qHTS assay to identify small molecule antagonists of the thyroid receptor (TR) signaling pathway - cell viability counter screen (AID 743064). Further: nearly all actives have a fitted effect of over 50% in size. Further: potency means the concentration at half of the fitted maximal effect. The gist of the method:
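GH3.TRE-Luc rat pituitary cells carrying a TRE-luciferase reporter were treated with compound plus 1 nM T3 (final) for 23.5 h at 37 °C. Viability was then read in the same wells by CellTiter-Fluor fluorescence after a further 30 min.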
(In general: In qHTS, concentration-response curves come from the screen itself.)

The test system of assay [2] is thyroid hormone receptor (rat, GH3 cells). The experiment in a line: qHTS assay to identify small molecule agonists of the thyroid receptor (TR) signaling pathway (AID 743066; calls by dose curve).
A short description of assay [3]: qHTS assay to identify small molecule antagonists of the estrogen receptor alpha (ER-alpha) signaling pathway - cell viability counter screen (AID 743074; calls by dose curve;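 further: HEK293 cells carrying ER-alpha-UAS-bla reporter stimulated with 17beta-estradiol; nearly all actives have a fitted effect of over 45% in size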).
The nature of assay [4]: qHTS assay to identify small molecule antagonists of the estrogen receptor alpha (ER-alpha) signaling pathway using the BG1 cell line - cell viability counter screen (AID 743081).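 Further: compound given together with 17beta-estradiol as the ER stimulus; nearly all actives have a fitted effect of over 45% in size.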 Further: potency means the concentration at half of the fitted maximal effect.
The next assay deals with Aromatase (Homo sapiens) (UniProt P11511). The assay can be described thus: qHTS assay to identify aromatase inhibitors (AID 743083). Further: series mostly up to about 70 µM; nearly all actives have a fitted effect of over 55% in size.
Chain of Aromatase (Homo sapiens) (P11511 whole entry, looked up): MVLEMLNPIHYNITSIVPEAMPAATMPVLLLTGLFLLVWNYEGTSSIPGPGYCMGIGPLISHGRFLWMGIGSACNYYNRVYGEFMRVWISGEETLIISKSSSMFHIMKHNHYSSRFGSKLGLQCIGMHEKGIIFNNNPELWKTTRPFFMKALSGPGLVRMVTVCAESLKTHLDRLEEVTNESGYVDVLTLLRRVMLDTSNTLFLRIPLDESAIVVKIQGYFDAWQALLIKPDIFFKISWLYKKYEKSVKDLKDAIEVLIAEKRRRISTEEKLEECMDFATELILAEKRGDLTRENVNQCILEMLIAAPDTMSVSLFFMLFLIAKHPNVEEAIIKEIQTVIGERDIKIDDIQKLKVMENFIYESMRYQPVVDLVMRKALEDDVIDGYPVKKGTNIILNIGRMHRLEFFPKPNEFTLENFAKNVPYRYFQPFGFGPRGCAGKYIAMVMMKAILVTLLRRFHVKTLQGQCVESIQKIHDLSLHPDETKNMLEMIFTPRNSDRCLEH
Assay [5] can be described thus: qHTS assay to identify aromatase inhibitors - cell viability counter screen (AID 743084).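 Further: cells stimulated with testosterone during compound exposure; nearly all actives have a fitted effect of over 55% in size.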 Further: potency means the concentration at half of the fitted maximal effect.
Assay [6] addresses Aryl hydrocarbon receptor (Homo sapiens) (UniProt P35869). The experiment in a line: qHTS assay to identify small molecule that activate the aryl hydrocarbon receptor (AhR) signaling pathway (AID 743085). Further: nearly all actives have a fitted effect of over 15% in size. Further: potency means the concentration at half of the fitted maximal effect.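 On activation: HG2L7.5c1 human HepG2 liver cells with stably integrated DRE-driven firefly reporter; series mostly up to about 70 µM.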 A digest of the protocol:
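HepG2 cells (HG2L7.5c1) stably carrying a firefly luciferase reporter driven by 20 dioxin responsive elements were exposed to compound for 24 h at 37C after a 5 h settling period; luminescence rise (ONE-Glo) indicated activation.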

A short description of assay [7]: qHTS assay to identify small molecule that activate the aryl hydrocarbon receptor (AhR) signaling pathway - cell viability counter screen (AID 743086). Further: nearly all actives have a fitted effect of over 45% in size. Further: potency means the concentration at half of the fitted maximal effect. A digest of the protocol: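 Cytotoxicity counter screen: CellTiter-Fluor signal (30 min, 37 C) in 4000 HepG2 cells/well carrying the DRE-luciferase reporter, following 24 h compound exposure at 37 C.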
Assay [8] is described as follows: qHTS assay for small molecule agonists of the antioxidant response element (ARE) signaling pathway - cell viability counter screen (AID 743203; calls by dose curve; further: nearly all actives have a fitted effect of over 55% in size; further: potency means the concentration at half of the fitted maximal effect). A digest of the protocol: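 HepG2 cells carrying ARE-driven beta-lactamase; 2,000 cells/well; 5 hrs plating; compound pinned from DMSO; 16 hrs 37C/5% CO2; CellTiter-Glo added; 30 min RT; luminescence.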
Assay [9] is described as follows: qHTS assay for small molecule activators of the heat shock response signaling pathway - cell viability counter screen (AID 743209). Further: nearly all actives have a fitted effect of over 50% in size. The gist of the method: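 Luminescence from CellTiter-Glo, added after the beta-lactamase FRET read, gave the viability signal. Cells were HSE-bla HeLa treated with DMSO-dissolved compounds for 5 h at 37 C following overnight plating.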

Assay [10] in a line: qHTS assay for small molecule activators of the heat shock response signaling pathway (AID 743210; active means well fitted activation curve with a large enough effect in the signal ratio in the repeat runs, with a control signal flat, not every such curve was filed as active; the % refers to the signal ratio;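 further: HeLa cells with beta-lactamase reporter driven by heat shock elements; series mostly up to about 63 µM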). The gist of the method: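 In HSE-bla HeLa cells, 5 h compound incubation (37 C) precedes addition of LiveBLAzer B/G substrate; after 2.5 h at room temperature, fluorescence intensity indicates reporter induction.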
The nature of assay [11]: qHTS assay to identify small molecule antagonists of the thyroid receptor (TR) signaling pathway (AID 743065). Further: nearly all actives have a fitted effect of over 55% in size. Further: potency means the concentration at half of the fitted maximal effect. A digest of the protocol: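 Antagonism measured as loss of luciferase signal in GH3 cells stably carrying a TRE-luciferase reporter, co-treated with compound and T3 (1 nM final) for 23.5 h at 37 C. Viability was read in the same well by CellTiter-Fluor.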
The target of assay [12] is Estrogen receptor (Homo sapiens) (UniProt P03372). The assay can be described thus: qHTS assay to identify small molecule antagonists of the estrogen receptor alpha (ER-alpha) signaling pathway (AID 743069; active means well fitted curve in the direction sought with a large enough effect in the signal ratio in the repeat runs, not every such curve was filed as active; the % refers to the signal ratio). A digest of the protocol: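 Compound effects are measured against 17beta-estradiol stimulation in HEK293 cells with a UAS-controlled beta-lactamase reporter for ER-alpha. Exposure lasts 18 hr at 37C; LiveBLAzer B/G FRET substrate follows for 2 hr at room temperature.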
Chain of Estrogen receptor (Homo sapiens) (P03372 whole entry, looked up): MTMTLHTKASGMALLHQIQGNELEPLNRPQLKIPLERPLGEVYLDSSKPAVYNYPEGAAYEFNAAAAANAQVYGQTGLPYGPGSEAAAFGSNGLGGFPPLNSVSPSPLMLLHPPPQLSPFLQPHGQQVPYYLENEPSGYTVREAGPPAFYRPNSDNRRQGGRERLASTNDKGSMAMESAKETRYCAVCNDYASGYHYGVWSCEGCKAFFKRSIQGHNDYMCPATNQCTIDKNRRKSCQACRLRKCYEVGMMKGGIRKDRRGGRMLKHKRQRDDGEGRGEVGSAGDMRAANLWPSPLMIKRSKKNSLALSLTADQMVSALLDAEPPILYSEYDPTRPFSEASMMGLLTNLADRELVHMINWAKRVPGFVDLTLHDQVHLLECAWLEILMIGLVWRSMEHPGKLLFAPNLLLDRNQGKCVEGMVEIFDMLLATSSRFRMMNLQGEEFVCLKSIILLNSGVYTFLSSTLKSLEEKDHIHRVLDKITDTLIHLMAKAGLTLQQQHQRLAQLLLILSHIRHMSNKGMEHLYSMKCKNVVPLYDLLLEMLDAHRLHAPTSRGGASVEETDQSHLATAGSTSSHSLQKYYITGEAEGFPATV

The target is the same in assay [13]. The assay can be described thus: qHTS assay to identify small molecule agonists of the estrogen receptor alpha (ER-alpha) signaling pathway (AID 743075; calls by dose curve).
The target is the same in assay [14]. The experiment in a line: qHTS assay to identify small molecule agonists of the estrogen receptor alpha (ER-alpha) signaling pathway using the BG1 cell line (AID 743079). Further: nearly all actives have a fitted effect of over 20% in size.
Assay [15] in a line: qHTS assay to identify small molecule antagonists of the estrogen receptor alpha (ER-alpha) signaling pathway using the BG1 cell line (AID 743080; calls by dose curve;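 further: BG1 cells stimulated with 17beta-estradiol alongside compound; series mostly up to about 70 µM; nearly all actives have a fitted effect of over 25% in size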). The gist of the method: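 Seeding, 24 h rest, compound transfer from DMSO, 17beta-estradiol addition, 21.5 h incubation, CellTiter-Fluor (30 min, 37 C), then ONE-Glo (30 min, room temperature): this sequence was run on BG1-Luc-4E2 reporter cells.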

The target of assay [16] is Peroxisome proliferator-activated receptor gamma (Homo sapiens) (UniProt P37231). The experiment in a line: qHTS assay to identify small molecule agonists of the peroxisome proliferator-activated receptor gamma (PPARg) signaling pathway (AID 743094; active means well fitted activation curve with a large enough effect in the signal ratio in the repeat runs, not every such curve was filed as active; the % refers to the signal ratio). The gist of the method:
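Beta-lactamase FRET fluorescence was the read-out after a 1 h room-temperature substrate step, following 17 h compound treatment at 37C of HEK293H cells expressing a UAS-driven bla reporter responsive to PPARg.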

The nature of assay [17]: qHTS assay to identify small molecule antagonists of the peroxisome proliferator-activated receptor gamma (PPARg) signaling pathway - cell viability counter screen (AID 743194). Further: nearly all actives have a fitted effect of over 55% in size. The gist of the method:
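Viability was measured as CellTiter-Glo luminescence in GeneBLAzer PPARg UAS-bla HEK293H cells. These cells had been exposed 17 h at 37 C to compounds together with rosiglitazone at 50 nM final, with the beta-lactamase readout taken in the same wells.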

Assay [18] has as its target Peroxisome proliferator-activated receptor gamma (Homo sapiens) (UniProt P37231). The experiment in a line: qHTS assay to identify small molecule antagonists of the peroxisome proliferator-activated receptor gamma (PPARg) signaling pathway (AID 743191; calls by dose curve; further: series mostly up to about 63 µM; nearly all actives have a fitted effect of over 30% in size). The gist of the method: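 Beta-lactamase reporter under UAS control in HEK293H PPARg-bla cells; compound treatment 17 h at 37C. Read-out: fluorescence intensity after 1 h room-temperature incubation with LiveBLAzer B/G FRET substrate.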

Assay [19] in a line: qHTS assay for small molecule agonists of the antioxidant response element (ARE) signaling pathway (AID 743202; active means well fitted activation curve with a large enough effect in the signal ratio in the repeat runs, not every such curve was filed as active; the % refers to the signal ratio). A digest of the protocol: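 An ARE-responsive beta-lactamase gene stably integrated in HepG2 cells serves as reporter. After 5 h plating and 16 h compound incubation at 37 C, fluorescence of the B/G FRET substrate was measured.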

“And” between values parts separate entries of the source, which are not always exact repeats. Identical values can stand only once. Records with an inconclusive call do not appear. Some structures have more than one record in an assay (separate samples or runs), and their calls can disagree. The source made the active and inactive calls. Unless noted, the call rests on the fitted dose curve; in most records, active means well fitted curve in the direction sought with a large enough effect in the repeat runs; inconclusive means weak or mixed curves; inactive means no such curve, though single readings can be large; an effect the other way counts as inactive or inconclusive.

Chain of Peroxisome proliferator-activated receptor gamma (Homo sapiens) (P37231 whole entry, looked up): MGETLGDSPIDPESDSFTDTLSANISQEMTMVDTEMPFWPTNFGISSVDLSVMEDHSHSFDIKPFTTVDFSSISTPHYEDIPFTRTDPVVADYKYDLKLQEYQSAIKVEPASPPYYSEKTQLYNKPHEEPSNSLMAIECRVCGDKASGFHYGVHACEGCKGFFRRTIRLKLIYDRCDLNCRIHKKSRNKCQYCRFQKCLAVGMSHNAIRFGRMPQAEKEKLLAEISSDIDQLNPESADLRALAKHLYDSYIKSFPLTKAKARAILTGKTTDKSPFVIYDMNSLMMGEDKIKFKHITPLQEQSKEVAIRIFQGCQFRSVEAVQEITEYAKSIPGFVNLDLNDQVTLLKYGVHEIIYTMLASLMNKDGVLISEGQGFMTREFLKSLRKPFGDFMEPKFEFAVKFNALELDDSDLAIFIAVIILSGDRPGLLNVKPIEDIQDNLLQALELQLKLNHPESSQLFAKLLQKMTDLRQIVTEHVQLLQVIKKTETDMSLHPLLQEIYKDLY
Chain of Aryl hydrocarbon receptor (Homo sapiens) (P35869 whole entry, looked up): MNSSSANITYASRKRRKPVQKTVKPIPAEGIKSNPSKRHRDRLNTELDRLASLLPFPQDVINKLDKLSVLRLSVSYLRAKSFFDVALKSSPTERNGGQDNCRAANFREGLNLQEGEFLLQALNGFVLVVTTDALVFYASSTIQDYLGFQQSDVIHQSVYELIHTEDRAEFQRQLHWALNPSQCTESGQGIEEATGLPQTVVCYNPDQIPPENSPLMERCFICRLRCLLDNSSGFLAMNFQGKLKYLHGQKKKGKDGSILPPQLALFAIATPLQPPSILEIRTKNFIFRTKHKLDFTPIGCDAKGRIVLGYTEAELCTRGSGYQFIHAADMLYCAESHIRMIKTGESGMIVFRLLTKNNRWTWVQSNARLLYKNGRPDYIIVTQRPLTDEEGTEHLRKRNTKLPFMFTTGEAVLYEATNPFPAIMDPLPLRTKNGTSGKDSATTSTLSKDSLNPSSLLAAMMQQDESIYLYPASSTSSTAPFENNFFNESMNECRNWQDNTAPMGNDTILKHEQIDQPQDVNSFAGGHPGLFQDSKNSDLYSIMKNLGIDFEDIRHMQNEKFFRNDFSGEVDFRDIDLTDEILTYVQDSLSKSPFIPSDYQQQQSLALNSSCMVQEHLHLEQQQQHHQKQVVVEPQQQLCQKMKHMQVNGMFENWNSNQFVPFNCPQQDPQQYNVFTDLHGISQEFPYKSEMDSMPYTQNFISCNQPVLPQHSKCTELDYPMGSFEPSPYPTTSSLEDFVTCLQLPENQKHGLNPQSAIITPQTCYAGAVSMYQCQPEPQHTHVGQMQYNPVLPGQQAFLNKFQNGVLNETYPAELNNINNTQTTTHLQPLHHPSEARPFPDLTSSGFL

As for `CN(C)CCCN1c2ccccc2CCc2ccc(Cl)cc21`, the Potency was 10.6 µM (active) and 10.9 µM (active) in [1]; 54.5 µM (active) in assay [4]; 48.6 µM (active) in assay [5]; 27.3 µM (active) in [7]; 43.3 µM (active) in [8]. The result in [2], in assay [3], in [9] and in [10] was inactive. The Potency entry (with Aromatase (Homo sapiens); in assay [6]) was “inactive” in each case.

On to `C/C=C(\C)C#N`, for which the Potency result (in [11]; in assay [13]; in assay [14]; in assay [4]; in the assay with Aromatase (Homo sapiens); in [5]) was “inactive” throughout. Also, the Potency entry in assay [6], in [7] and in assay [8] was “inactive” throughout. In addition, the molecule was classed as inactive in assay [2], in [12], in [3], in [15], in assay [16] and in [9]. Moreover, the molecule was classed as inactive in assay [10].

As for `C=CCCCCCCCCC=O`, the Potency entry (in assay [1]; in assay [13]; in assay [14]; in assay [4]; with Aromatase (Homo sapiens); in [5]) was “inactive” in each case. Further, the Potency result in [6], in [7] and in [8] was “inactive” throughout. In addition, the molecule was called inactive in [2], in assay [3], in assay [15], in assay [16], in [17] and in assay [9]. Besides, the call in [10] was inactive.

`NC(=O)COCCN1CCN(C(c2ccccc2)c2ccc(Cl)cc2)CC1` (stereo unspecified): in [1], the Potency is 23.7 µM (active). For the same molecule, the call in assay [12], in assay [3], in [15], in assay [16], in [17] and in assay [9] was inactive. In [10], the outcome was inactive. The Potency result (in [13]; in assay [14]; in assay [4]; in the assay with Aromatase (Homo sapiens); in assay [5]; in assay [6]) was “inactive” each time. The Potency result in assay [18] and in assay [8] was “inactive” in each case.

Regarding `CCCCCCOC(=O)CCCCC(=O)OCCCCCC`, the Potency result (in assay [11]; in assay [13]; in assay [14]; in assay [4]; with Aromatase (Homo sapiens); in assay [5]) was “inactive” in each case. Further, the Potency result in [6], in assay [7], in [18] and in assay [8] was “inactive” in each case. The molecule was classed as inactive in [2], in assay [12], in assay [3], in assay [15], in assay [16] and in assay [17]. Also, the molecule was classed as inactive in assay [9] and in assay [10].

Consider `Cc1ccc(=O)n(-c2ccccc2)c1`, for which the Potency result (in assay [1]; in assay [13]; in [4]; in the assay with Aromatase (Homo sapiens); in assay [5]; in assay [6]) was “inactive” each time. Also, the Potency result in assay [7], in assay [18], in assay [19] and in assay [8] was “inactive” throughout. For the same molecule, the molecule was called inactive in assay [12], in [3], in assay [15], in [16], in assay [17] and in assay [9]. Also, the outcome in [10] was inactive.

Take `CCCCOCCOCCOCc1cc2c(cc1CCC)OCO2`: the Potency entry (in assay [1]; in assay [4]; with Aromatase (Homo sapiens); in assay [5]; in [7]; in assay [19]) was “inactive” each time. The Potency result in assay [8] is “inactive”. Also, the molecule was called inactive in assay [2], in assay [3], in assay [17], in assay [9] and in [10]. Further, the Potency result in assay [6] is “inactive and 18 µM (active)”.

As for `OC[C@]1(O)OC[C@@H](O)[C@H](O)[C@@H]1O`, the Potency entry (in assay [1]; in assay [4]; with Aromatase (Homo sapiens); in [5]; in [6]; in assay [7]) was “inactive” throughout. Further, the Potency entry in [18] and in [8] was “inactive” throughout. In addition, the result in assay [2], in assay [3], in [16], in assay [17], in assay [9] and in [10] was inactive.

On to `CO/N=C(/C(=O)N[C@@H]1C(=O)N2C(C(=O)OCOC(=O)C(C)(C)C)=C(C)CS[C@H]12)c1csc(N)n1`, for which the Potency result (in assay [1]; in [4]; with Aromatase (Homo sapiens); in [5]; in assay [6]; in assay [7]) was “inactive” throughout. Also, the Potency result in [19] and in assay [8] was “inactive” in each case. The call in assay [2], in assay [17], in assay [9] and in [10] was inactive.

Consider `OC(CCN1CCCCC1)(c1ccccc1)C1CC2C=CC1C2` (stereo unspecified), for which the Potency in assay [11] was 26.6 µM (active) and 23.7 µM (active). The call in assay [2], in assay [12], in assay [3], in [15], in assay [16] and in [17] was inactive. For the same molecule, the molecule was called inactive in assay [9] and in [10]. Further, the Potency result (in assay [13]; in [14]; with Aromatase (Homo sapiens); in [5]; in assay [6]; in assay [7]) was “inactive” each time. For the same molecule, in [8], the Potency result is “inactive”.

For the molecule `O=c1[nH]c(=O)n([C@H]2C[C@H](O)[C@@H](CO)O2)cc1I`, the Potency entry (in [1]; in assay [4]; in the assay with Aromatase (Homo sapiens); in [5]; in assay [6]; in assay [7]) was “inactive” throughout. Moreover, the Potency result in assay [18], in [19] and in assay [8] was “inactive” each time. In addition, the result in assay [2], in assay [3], in assay [16], in assay [17], in [9] and in assay [10] was inactive.

As for `CC/C=C\CC/C=C/C(OCC)OCC`, the Potency entry in assay [1], in [4], in [7] and in assay [8] was “inactive” in each case. Moreover, the outcome in assay [2], in assay [17] and in [9] was inactive.

In the case of `CCO[Si](CCC1CCC2OC2C1)(OCC)OCC` (stereo unspecified), the Potency entry (in assay [11]; in assay [13]; in [14]; in assay [4]; in the assay with Aromatase (Homo sapiens); in [5]) was “inactive” throughout. The Potency entry in assay [6], in assay [7], in [18], in assay [19] and in assay [8] was “inactive” in each case. Also, the outcome in assay [2], in [12], in assay [3], in assay [15], in assay [9] and in assay [10] was inactive.

As for `NC(=O)c1ccc([N+](=O)[O-])cc1`, the Potency result (in assay [1]; in [4]; with Aromatase (Homo sapiens); in assay [5]; in assay [6]; in assay [7]) was “inactive” each time. Also, the Potency entry in assay [18] and in assay [8] was “inactive” in each case. For the same molecule, the outcome in assay [2], in assay [3], in [16], in [17] and in assay [9] was inactive.

On to `N=C(N)c1ccc(OCCCOc2ccc(C(=N)N)cc2)cc1`, for which the Potency result in assay [1], in [13], in assay [14], in [4], in assay [5] and in [6] was “inactive” in each case. Besides, the Potency result in assay [18] and in [8] was “inactive” each time. The outcome in assay [2], in assay [12], in assay [15], in assay [16], in assay [17] and in assay [9] was inactive. Moreover, the call in assay [10] was inactive.
